In the library only some 8% were active in any assay of this set; here they are far more common.
HT1080 IDH1KD tx – qHTS for induction of synthetic lethality in tumor cells producing 2HG: qHTS for the HT-1080-IDH1KD cell line; actives 2% (n = 360,000); Potency, µM (highest dose often 46.1 µM), for inactives: top-dose activity, negative = toxicity, most hits filed as cytotoxic; AID 686971, 2013; HT-1080 IDH1 knockdown viability, ATP luminescence, 48 h;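 also: 0% = DMSO wells and -100% = cell-free medium wells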
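Viability of IDH1-knockdown HT-1080 fibrosarcoma cells was assessed by CellTiter-Glo after 48 h at 37 °C with titrated compound; concentration-effect curves were classified by fit quality and response size.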
HT1080-NT tox – qHTS for induction of synthetic lethality in tumor cells producing 2HG: qHTS for the HT-1080-NT fibrosarcoma cell line | actives 1.6% (n = 360,000) | Potency, µM (doses to about 46.1 µM), inactives show top-dose activity, negative = less viability, actives largely listed as cytotoxic | HT-1080-NT fibrosarcoma viability, CellTiter-Glo ATP luminescence, 48 h;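 also: NT is the 2HG producing partner of a matched IDH1 knockdown line; 0% = DMSO-treated cells and -100% = media-only wells without cells; nearly all actives have a fitted effect of over 55% in size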
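A 48-hour cytotoxicity screen used HT-1080-NT cells plated 2 hours before compound delivery. ATP-based CellTiter-Glo luminescence measured viability, normalized to DMSO and no-cell controls.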
KB-3-1 tox – qHTS assay for MDR1-selective chemotherapeutics: Primary screen using the parental adenocarcinoma cell KB-3-1 | KB-3-1 viability, CellTiter-Glo ATP luminescence, 72 h | Potency, µM (doses to about 46.1 µM), actives largely listed as cytotoxic | actives 1.4% (n = 400,000) | AID 1347075, 2019; also: % is scaled to controls: 0 for no effect and ±100 for the full control effect; nearly all actives have a fitted effect of over 60% in size
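Parental KB-3-1 viability, qHTS format: 72 h compound exposure, 37 °C; CellTiter-Glo; media-only wells and DMSO plates as controls; concentration-effect fits on corrected data.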
KB-V1 cytotox – qHTS assay for MDR1-selective chemotherapeutics: Primary screen using the drug-selected MDR subline cells KB-V1; KB-V1 MDR cells viability, CellTiter-Glo, 72 h; Potency, µM (doses to about 46.1 µM), usual class: cytotoxic; AID 1347076, 2019; actives 3.4% (n = 400,000); also: % is scaled to controls: 0 for no effect and ±100 for the full control effect; nearly all actives have a fitted effect of over 60% in size
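KB-V1, DMEM (no phenol red) + 10% FBS; cpd pin-transferred, titration series; 72 h, 37 degrees C; CellTiter-Glo, luminescence. Data normalized, curve-fit.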
SW480 rereplic – A quantitative high throughput screen for small molecules that induce DNA re-replication in SW480 colon adenocarcinoma cells; SW480 DNA re-replication, Hoechst DNA content imaging, 48 h; Potency, µM (top dose mostly 46.1 µM), for inactives: at the highest dose re-replication activation, most hits filed as activators; actives 1.8% (n = 340,000); AID 624297, 2012; also: % of control where 0% means no effect; nearly all actives have a fitted effect of over 55% in size
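Readout is total intensity of Hoechst-stained nuclei, excited at 405 nm and collected at 500-530 nm. Compound treatment lasted 48 hr at 37 C in 5% CO2 before staining.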
MCF10A rereplic – A quantitative high throughput screen for small molecules that induce DNA re-replication in MCF 10a normal breast cells; actives 2.9% (n = 350,000); AID 624296, 2012; Potency, µM (titrated, usually from 46.1 µM), for the others: at the top dose activity, positive = re-replication, most hits filed as activators; MCF 10A DNA re-replication, Hoechst nuclear intensity, 48 h; also: % of control where 0% means no effect; nearly all actives have a fitted effect of over 50% in size
* marks the source's active call; other numbers are inactive results; [ ] = another dose, or the depositor's remark. Calls follow the shape of the dose curve; as a rule, active = well fitted curve in the direction sought with a large enough effect; inconclusive = small, poorly fitted or top-dose-only effect, or another doubt; inactive = no such curve, though single readings can be large; an effect the other way counts as inactive or inconclusive. Potency is read from the fitted curve at half-maximal effect.

How did CCCCc1cc(=O)oc2cc(OCC(=O)N(CC)CC)ccc12 do in these assays?
HT1080 IDH1KD tx: 5%; HT1080-NT tox: 3%; KB-3-1 tox: inactive; KB-V1 cytotox: 7.3µM*; SW480 rereplic: -3%; MCF10A rereplic: 9%

Results for CCCc1c(C)nn(C(=O)/C(C#N)=N/Nc2ccccc2[N+](=O)[O-])c1C ?
HT1080 IDH1KD tx: -8%; HT1080-NT tox: 3%; KB-3-1 tox: inactive; KB-V1 cytotox: inconclusive; SW480 rereplic: 1%; MCF10A rereplic: 0%

What do the screens show for `CC(=O)c1ccc(N2CCN(S(=O)(=O)c3ccc4c(c3)CC(C)N4C(=O)C3CC3)CC2)cc1` (centres undefined)?
HT1080 IDH1KD tx: -8%; HT1080-NT tox: -5%; KB-3-1 tox: inconclusive; KB-V1 cytotox: inactive; SW480 rereplic: inconclusive; MCF10A rereplic: -2%

How did c1ccc(C2=NN(c3ccccc3)CC2)cc1 do in these assays?
HT1080 IDH1KD tx: 3%; HT1080-NT tox: 0%; KB-3-1 tox: inactive; KB-V1 cytotox: inactive; SW480 rereplic: 16µM*; MCF10A rereplic: 21µM*

What do the screens show for `CC(Sc1nnc(-c2ccco2)n1-c1ccccc1)C(=O)NCC1CCCO1` (centres undefined)?
HT1080 IDH1KD tx: 10%; HT1080-NT tox: 6%; KB-3-1 tox: inactive; KB-V1 cytotox: 21µM*; SW480 rereplic: -3%; MCF10A rereplic: 4%

What do the screens show for `COc1ccc(S(=O)(=O)NCCSc2nnnn2-c2ccccc2)cc1OC`?
KB-3-1 tox: inactive; KB-V1 cytotox: inactive

What do the screens show for `COc1cccc(CNC(=O)c2ccc(NC(=O)N3CC(C)Sc4ccccc43)cc2)c1` (centres undefined)?
KB-3-1 tox: inactive; KB-V1 cytotox: inactive

How did COc1cc(CCC(=O)NCc2ccc3c(c2)CCN3C(=O)c2ccccc2)cc(OC)c1OC do in these assays?
KB-3-1 tox: inactive; KB-V1 cytotox: inactive

What do the screens show for `COc1ccc2[nH]c(CN3CCN(CC=C(C)C)C(CCO)C3)c(C)c2c1` (centres undefined)?
HT1080 IDH1KD tx: -4%; HT1080-NT tox: -8%; KB-3-1 tox: inactive; KB-V1 cytotox: inactive; SW480 rereplic: -10%; MCF10A rereplic: 16µM*

Results for CCOC(=O)N1CCC(=NNc2nc3ccccc3s2)CC1 ?
HT1080 IDH1KD tx: -2%; HT1080-NT tox: -9%; KB-3-1 tox: inactive; KB-V1 cytotox: inactive; SW480 rereplic: inconclusive; MCF10A rereplic: inconclusive

How did Nc1cc2c(cc1C(=O)c1cccc(Br)c1)OCCO2 do in these assays?
HT1080 IDH1KD tx: inconclusive; HT1080-NT tox: -21%; KB-3-1 tox: inconclusive; KB-V1 cytotox: inactive; SW480 rereplic: inconclusive; MCF10A rereplic: 21µM*

Results for O=[N+]([O-])c1ccc(/C=N/Nc2nc(-c3ccccc3)c3cc(Br)ccc3n2)o1 ?
HT1080 IDH1KD tx: 22%; HT1080-NT tox: 14%; KB-3-1 tox: inactive; KB-V1 cytotox: inactive; SW480 rereplic: 0%; MCF10A rereplic: 2%

Results for COC(=O)c1cnc(Oc2ccc(NC(=O)NC(=O)c3c(OC)cccc3OC)cc2)cc1C(F)(F)F ?
HT1080 IDH1KD tx: 1.3µM*; HT1080-NT tox: inconclusive; KB-3-1 tox: inconclusive; KB-V1 cytotox: 2.3µM*; SW480 rereplic: 2.6µM*; MCF10A rereplic: 0.82µM*

What do the screens show for `N/C(=N\OC(=O)c1ccc(Cl)c([N+](=O)[O-])c1)c1ccccn1`?
HT1080 IDH1KD tx: 16µM*; HT1080-NT tox: inconclusive; KB-3-1 tox: inactive; KB-V1 cytotox: inactive; SW480 rereplic: inconclusive; MCF10A rereplic: 21µM*

Results for CCn1cc(/C=C(\NC(=O)c2ccc(C)cc2)C(=O)NCCCn2ccnc2)c2ccccc21 ?
KB-3-1 tox: inactive; KB-V1 cytotox: inconclusive

What do the screens show for `Cc1ccc2[nH]c(CSc3nnc(NC(=O)COc4ccccc4C)s3)cc(=O)c2c1`?
KB-3-1 tox: inactive; KB-V1 cytotox: inactive

What do the screens show for `Cc1cc(Cl)n2c(nc3ccccc32)c1C#N`?
HT1080 IDH1KD tx: 7.3µM*; HT1080-NT tox: 9.2µM*; KB-3-1 tox: inactive; KB-V1 cytotox: inconclusive; SW480 rereplic: 21µM*; MCF10A rereplic: inconclusive

Results for CCC(=O)N1c2ccc(S(=O)(=O)N3CCN(c4ccc([N+](=O)[O-])cc4)CC3)cc2CC1C (centres undefined) ?
HT1080 IDH1KD tx: 6.5µM*; HT1080-NT tox: inconclusive; KB-3-1 tox: inactive; KB-V1 cytotox: inactive; SW480 rereplic: 16%; MCF10A rereplic: -3%

Results for CCCNc1c(NS(=O)(=O)c2ccc(C3CCCCC3)cc2)c(=O)oc2ccccc12 ?
HT1080 IDH1KD tx: -2%; HT1080-NT tox: -5%; KB-3-1 tox: inactive; KB-V1 cytotox: inactive; SW480 rereplic: inconclusive; MCF10A rereplic: 12µM*

How did Cc1ccnc(NC(=O)c2ccc(C(=O)c3ccccc3)cc2)c1 do in these assays?
HT1080 IDH1KD tx: inconclusive; HT1080-NT tox: -29%; KB-3-1 tox: inconclusive; KB-V1 cytotox: 21µM*; SW480 rereplic: 7%; MCF10A rereplic: inconclusive

Results for c1ccc(Cn2ncc3c(NCc4ccco4)ncnc32)cc1 ?
HT1080 IDH1KD tx: -2%[9.24 µM]; HT1080-NT tox: inconclusive; KB-3-1 tox: inactive; KB-V1 cytotox: inactive; SW480 rereplic: 5%; MCF10A rereplic: -6%

How did O=C(COc1ccc(S(=O)(=O)NC2CCCCC2)cc1)N1CCN(c2ccc(F)cc2)CC1 do in these assays?
HT1080 IDH1KD tx: -13%; HT1080-NT tox: inconclusive; KB-3-1 tox: 16µM*; KB-V1 cytotox: inconclusive; SW480 rereplic: 1%; MCF10A rereplic: 0%

How did Cc1cc(C)nc(N2CCCC(C(=O)Nc3nnc(C)s3)C2)n1 (centres undefined) do in these assays?
HT1080 IDH1KD tx: 8%; HT1080-NT tox: 0%; KB-3-1 tox: inactive; KB-V1 cytotox: 18µM*; SW480 rereplic: -4%; MCF10A rereplic: -6%

What do the screens show for `O=C(CN1C(=O)/C(=C/c2cccc(Cl)c2)SC1=S)NC1C=CS(=O)(=O)C1` (centres undefined)?
HT1080 IDH1KD tx: 0%; HT1080-NT tox: -11%; KB-3-1 tox: inactive; KB-V1 cytotox: inactive; SW480 rereplic: inconclusive; MCF10A rereplic: 15µM*

Screens deposited in PubChem by National Center for Advancing Translational Sciences (NCATS).
